A selection: hits, their analogues and other compounds. The true share with any hit is near 2.2%.
TDP43 rescue: qHTS of TDP-43 Inhibitors | TDP-43 expressing yeast growth rescue, BacTiter-Glo, 24 h | Potency, µM (top dose mostly 46.1 µM), for the others: at the top dose growth rescue (activation), hits mostly activators | 410,000 compounds, 1.8% hits; further: % of control where 0% means no effect; nearly all actives have a fitted effect of over 50% in size
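Growth rescue of TDP-43-toxic yeast measured as ATP luminescence (BacTiter-Glo). Cells grown to mid-log in raffinose, induced in galactose at OD600=0.02, exposed to compound 24 hr at 30 deg C.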
Abeta rescue: qHTS for compounds that reverse cellular toxicity of Amyloid beta (A-beta) peptide in yeast: Primary Screen | Potency, µM (highest dose often 46.1 µM), hits mostly activators | yeast expressing A-beta42, growth rescue, OD600, 48 h; response scale: 0% DMSO, 100% iron-clioquinol control | 410,000 compounds, 0.063% hits; further: nearly all actives have a fitted effect of over 55% in size
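Growth rescue measured by 600 nm absorbance after 48 h yeast culture at 30 C with compound. Values normalized between DMSO and an equimolar ferric chloride plus clioquinol control.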
Mito fusion act: qHTS Assay for Small Molecule Inhibitors of Mitochondrial Division or Activators of Mitochondrial Fusion; AID 485298, 2010; S. cerevisiae fusion-defective mutant growth rescue, CellTiterGlo 48 h; 320,000 compounds, 0.23% hits; Potency, µM (titrated, usually from 46.1 µM), for the others: at the highest dose growth rescue (activation), most hits filed as activators; further: % of control where 0% means no effect; nearly all actives have a fitted effect of over 45% in size
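Compounds are tested for their ability to restore growth of mitochondrial fusion-defective yeast strains at non-permissive 37C in YPEG medium over 48 hours. Viability is quantified by luciferase luminescence.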
aSyn yeast inh: qHTS of alpha-syn Inhibitors; Potency, µM (series often up to 46.1 µM), for the others: at the top dose growth rescue (activation), hits mostly activators; Yeast expressing alpha-synuclein, growth rescue, BacTiter-Glo, 24 h; 370,000 compounds, 0.14% hits; AID 652106, 2013; further: % of control where 0% means no effect; nearly all actives have a fitted effect of over 65% in size
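Galactose-induced alpha-syn yeast (OD600=0.02, raffinose-pregrown) + pinned cpd, 24 hr, 30 deg C; growth by BacTiter-Glo luminescence. Growth restoration scores as activation.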
FUS yeast rescue: qHTS for Suppressors of FUS Proteinopathy: Primary screen using FUS-linked yeast assay | AID 1347120, 2019 | Potency, µM (series often up to 76.6 µM), hits mostly activators | S. cerevisiae FUS-expressing, growth rescue, OD600, 24 h | 390,000 compounds, 0.24% hits;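 further: plate controls were DMSO vehicle for no effect and reference control for full effect; nearly all actives have a fitted effect of over 55% in size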
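Cultures pregrown in 2.5% raffinose medium are shifted to minimal medium containing 2% galactose to express toxic FUS. Compounds are tested at several concentrations. After 24hr at 30C, growth is quantified at 600 nm absorbance.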
Active calls of the source: *; i = inactive; ? = inconclusive; . = not tested or not shown; [ ] = remark or other dose. The call rests on the fitted dose curve; in most records, active means well fitted curve in the direction sought with a large enough effect; inconclusive means small, poorly fitted or top-dose-only effect, or another doubt; inactive means no such curve, though single readings can be large; an effect the other way counts as inactive or inconclusive. Potency means the concentration at half of the fitted maximal effect.

SMILES	TDP43 rescue	Abeta rescue	Mito fusion act	aSyn yeast inh	FUS yeast rescue
Cc1cc(C)n(-c2nc3ccccc3c(=O)n2OCc2ccc(F)cc2)n1	?	i	?	2%	i
COc1ccc2c(c1)C1=NN(/C(C)=C\C(C)=O)C(c3ccccc3)C1CC2 (stereo not given)	18%	i	13%	-3%	?
CCN(CCCNC(=O)c1cc2cc3ccc(OC)cc3nc2s1)c1ccccc1	-8%	i	-15%	.	i
CC(=O)c1ccccc1NC(=O)COC(=O)/C(=C/c1ccccc1)n1nnnc1C	7%	i	-10%	20%	i
CCN1CCN(C(=O)/C=C/c2c(F)cccc2Cl)CC1	13%	i	-2%	-2%	.
C#CCOCCOCCOCCNc1nc(N2CCN(C(=O)CCCCCCCCCCNC(=O)[C@@H](CCSC)n3cc(CCO)nn3)CC2)nc(N2CCN(C(=O)CCCCCCCCCCNC(=O)[C@@H]([C@H](C)O)n3cc(C)nn3)CC2)n1	-5%	i	1%	-7%	7.9µM*
COc1cccc(C(O)c2nc(-c3cccc(C(F)(F)F)c3)cs2)c1 (stereo not given)	22µM*	i	.	3%	i
O=C(Nc1cccc(Cl)c1)c1ccc2ncsc2c1	-18%	i	27%	-14%	i
C=CC[C@H](CC(=O)NCCO)C(=O)N[C@@H](COC(=O)[C@@H](CC=C)Cc1ccc(F)cc1)Cc1ccccc1	24%	i	.	0%	i
O=C(NCc1nc2ccccc2[nH]1)C1=C[C@H](c2ccc(C(F)(F)F)cc2)C[C@H](OCc2ccc(CO)cc2)O1	-1%	i	7%	-11%	25µM*
O=C(NC1CCc2ccccc21)c1cc(COc2cncc(Cl)c2)on1 (stereo not given)	?	?	3%	2%	i
O=[N+]([O-])c1ccc(N/N=C2\CC3CC=CC23)c([N+](=O)[O-])c1 (stereo not given)	35µM*	i	18%	3%	i
CC(C)(C)c1ccc(C(=O)NCC(c2cccnc2)N2CCc3ccccc3C2)cc1 (stereo not given)	22µM*	i	.	.	i
CCOC(=O)c1c(C)oc2ncnc(Nc3cccc(C(F)(F)F)c3)c12	10%	i	.	.	i
Cc1ccc([C@@H]2CC=C(C(=O)O)[C@H](c3ccc(F)cc3)N2S(=O)(=O)c2ccccc2C)cc1	28µM*	i	.	-7%	i
O=C(NCCC1=CCCCC1)NC12CC3CC(CC(C3)C1)C2	16µM*	i	8%	-12%	i
COc1ccc(S(=O)(=O)N2CCOCC2)cc1NC(=O)c1ccncc1	6%	i	-4%	3%	i
CCN(CC)c1nc(-c2ccccc2)ncc1S(=O)(=O)c1ccc(C)cc1	24%	i	-3%	4%	i
COc1cc2nc(N3CCCN(C)CC3)nc(NC3CCN(C)C3)c2cc1OC (stereo not given)	.	.	.	0%	.
O=C(Nc1ccc(F)cc1F)Nc1csc2ccccc12	11µM*	i	9%	-23%	i
O=C1c2ccccc2NC(c2c(Cl)cccc2Cl)N1Cc1ccccc1 (stereo not given)	25µM*	i	11%	-10%	i
C=Cc1ccc(Cn2c(SCC(=O)N3CCN(c4ccc(F)cc4)CC3)nc3ccccc32)cc1	25%	i	.	.	i
Cc1ccccc1C(=O)Nc1nnc(-c2ccc(F)cc2)o1	?	22µM*	10%	18µM*	i
CCCN1C(=O)/C(=C/c2ccc(OCC(=O)OCC)cc2)NC1=S	-10%	i	-5%	0%	22µM*
CCCOc1ccc(C(=O)NNC(=S)NC(=O)c2ccccc2)cc1	?	i	-59%	57%	i
SMILES	TDP43 rescue	Abeta rescue	Mito fusion act	aSyn yeast inh	FUS yeast rescue
C#CCOc1c(Cl)cc(/C=C2/C(=O)ON=C2C)cc1OCC	18µM*	i	1%	5%	i
O=[N+]([O-])c1cc([N+](=O)[O-])c2cccnc2c1Oc1ccccc1O	2µM*	i	-8%	4%	.
COc1ccc(CNC(=O)C2(C)Cc3c(-c4ccc5c(c4)OCO5)ccnc3O2)cc1OC (stereo not given)	20%	i	.	8.9µM*	i
Fc1ccc(NC(=S)Nc2ccc(F)c(Cl)c2)cc1Cl	15%	i	-1%	-41%	i
CC1(C)N=C(SCC(=O)Nc2ccc(Cl)cc2)C(c2ccccc2)=N1	32µM*	i	6%	0%	i
Cn1ccc2c(-c3ccc(C(F)(F)F)cc3)cc3c(c21)C1CCC3O1 (stereo not given)	8.9µM*	?	.	-24%	i
Cc1ccc(-c2nc(C)c(CCNC(=O)c3ccccc3Br)s2)cc1	?	i	.	-2%	i

Screening results as filed in PubChem BioAssay.
